# In PubChem BioAssay:
# Activity calls are given as the source filed them.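 How the source made its calls, unless noted: active means inhibition of the reporter signal at or above 50%; inactive means inhibition below 50%.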
# Columns and labels:
# [1] = inhibitors of TNFa-induced NFkB p65 translocation, primary screen, imaging, HUVEC, MLSMR starter and 10KST1 sets (AID 438;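 active means inhibition above 20% together with a positive visual image hit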;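 further: compound added about 3h40 before a 20 min TNFalpha stimulation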;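 on inhibition: signal is the nuclear over cytoplasmic p65 intensity ratio per well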); details: HUVEC TNFa-induced p65 nuclear translocation; cell count: measured here: nuclei count (cytotoxicity indicator), at 2.08 µM; inhibition: at 2 µM, stronger effect = higher value, 0% TNFa-plus-vehicle, 100% no-TNFa wells
# [2] = inhibitors of mutant huntingtin aggregation, primary screen, imaging, exon1htt(103Q)mCFP cells, high-content imaging (AID 483;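 active means visual image review flags a hit and inhibition of aggregation exceeds 20%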;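 further: compound exposure lasted 3 days before fixation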;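 on nuclei count: percent of the per-plate median nuclei count of sample wells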); details: exon1htt(103Q)mCFP cell line, aggregate imaging, at 2 µM; inhibition of aggregation: stronger effect = higher value; nuclei count: measured here: cell count, toxicity
# [3] = inhibitors of E-selectin induction by TNFa, primary screen, imaging, HUVEC, immunofluorescence, MLSMR starter and 10KST1 sets (AID 487;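 active means visually confirmed hit in the image check and inhibition above 20%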;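 on inhibition: signal is fraction of cell area covered by stained E-selectin grains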;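 on nuclei count: 100% = median nuclei count of all wells on the same plate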); details: HUVEC TNFalpha-induced E-selectin immunofluorescence imaging, at 2 µM; inhibition: stronger effect = higher value; nuclei count: measured here: cell number, toxicity
# [4] = biological target: Voltage-gated potassium channel subunit beta-2 (Rattus norvegicus) (UniProt P62483); test: KvBeta enzyme negative modulators, primary screen, biochemical, NADPH fluorescence (AID 622;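 active means fluorescence slope higher than the sample average by over 3 SD, cut at about -0.22 in these data, passing the limit was not always enough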;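 further: slope of raw intensity against log time taken from 70 to 1610 s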); details: recombinant KvBeta, 4-cyanobenzaldehyde reduction, at 10 µM, stronger effect = higher value
# Voltage-gated potassium channel subunit beta-2 (Rattus norvegicus), sequence (P62483 whole entry, looked up): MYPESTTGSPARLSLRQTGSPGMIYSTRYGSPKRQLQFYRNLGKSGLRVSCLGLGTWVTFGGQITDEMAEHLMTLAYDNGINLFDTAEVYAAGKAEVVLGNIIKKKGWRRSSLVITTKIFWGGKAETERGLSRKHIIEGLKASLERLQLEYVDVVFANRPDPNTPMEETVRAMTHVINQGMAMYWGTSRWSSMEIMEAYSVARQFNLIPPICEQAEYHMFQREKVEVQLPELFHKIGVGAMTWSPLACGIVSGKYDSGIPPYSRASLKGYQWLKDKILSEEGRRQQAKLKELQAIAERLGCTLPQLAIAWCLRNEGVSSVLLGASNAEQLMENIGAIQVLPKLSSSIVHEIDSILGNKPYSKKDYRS
# [5] = biological target: Voltage-gated potassium channel subunit beta-2 (Rattus norvegicus) (UniProt P62483); test: KvBeta positive modulators, primary screen, biochemical, NADPH fluorescence (AID 623;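 active means NADPH fluorescence slope more negative than the mean of all samples by about 3 SD, 99.7% confidence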;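 further: fluorescence intensity change per second fitted from 20 to 320 s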); details: Recombinant KvBeta, NADPH fluorescence decrease slope, 10 min; at 10 µM; stronger effect = lower value
# [6] = biological target: Alpha-2C adrenergic receptor (Homo sapiens) (UniProt P18825); test: modulators of alpha2C/GIRK thallium flux, primary screen, cell-based, HEK293 alpha2C/GIRK1/2 (AID 624;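 active means fluorescence slope after compound addition differing from the mean of all screened samples at 99.7% confidence, in either direction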;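 further: slope of fluorescence ratio to pre-addition baseline per second over 15 to 24 s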); details: thallium flux BTC fluorescence, at 10 µM, actives lie on both sides
# Alpha-2C adrenergic receptor (Homo sapiens), sequence (P18825 whole entry, looked up): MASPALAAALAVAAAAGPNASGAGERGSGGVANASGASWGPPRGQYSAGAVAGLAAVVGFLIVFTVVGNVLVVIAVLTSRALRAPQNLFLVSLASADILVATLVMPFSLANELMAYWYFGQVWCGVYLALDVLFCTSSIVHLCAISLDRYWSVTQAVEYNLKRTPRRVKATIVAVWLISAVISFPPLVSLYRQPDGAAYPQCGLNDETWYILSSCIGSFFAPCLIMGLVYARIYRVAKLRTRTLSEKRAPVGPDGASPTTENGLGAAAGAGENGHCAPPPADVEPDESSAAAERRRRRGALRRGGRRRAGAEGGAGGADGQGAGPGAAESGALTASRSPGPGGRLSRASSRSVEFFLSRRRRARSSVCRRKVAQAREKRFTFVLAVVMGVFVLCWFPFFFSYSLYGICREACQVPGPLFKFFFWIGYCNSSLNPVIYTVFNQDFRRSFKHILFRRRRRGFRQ
# [7] = inhibitors of Sendai virus-induced IRF3 signaling, primary screen, TLR/RLR signaling modifier project, cell-based, Sendai virus stimulus, luciferase, 10K MLSCN set (AID 602276;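 active means inhibition at or above 50% at 10 µM; inactive means inhibition below 50%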;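 further: firefly luciferase from ISG56 promoter only with Renilla not read in this screen; 0% = Sendai virus plus DMSO and 100% = medium plus DMSO without virus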); details: HEK293 RL24 IRF3 luciferase reporter, at 10 µM, stronger effect = higher value
# [8] = inhibitors of poly I:C-induced TLR3 signaling, primary screen, cell-based, poly I:C stimulus, luciferase, 10K MLSCN set (AID 602277); details: HEK293-TLR3 RL24 IRF3 luciferase reporter, at 10 µM, stronger effect = higher value
Compound,cell count [1],inhibition [1],inhibition of aggregation [2],nuclei count [2],inhibition [3],nuclei count [3],fluorescence slope [4],NADPH fluorescence slope [5],slope [6],inhibition [7],inhibition [8]
CSc1nc2ccc(Nc3nc(N4CCOCC4)nc(N4CCOCC4)n3)cc2s1,391,4.9% (inactive),6.4% (inactive),106%,17.6% (inactive),110%,-0.354 (inactive),-2.2e-05 (inactive),0.00663 (inactive),-24.9% (inactive),-49.5% (inactive)
COC(=O)CSc1nnc(-c2cccs2)n1-c1ccc(Cl)cc1,347,12.8% (inactive),10.2% (inactive),106%,-50.2% (inactive),119%,-0.482 (inactive),-1.6e-05 (inactive),0.00413 (inactive),17% (inactive),15.7% (inactive)
O=C(NCc1cccnc1)c1ccc2c(c1)OCO2,415,10.5% (inactive),-7.2% (inactive),103%,4.1% (inactive),110%,-0.53 (inactive),3.1e-05 (inactive),0.00534 (inactive),-28.8% (inactive),-20% (inactive)
CCOC(=O)N1CCN(c2c(N3CCN(c4ccccn4)CC3)c(=O)c2=O)CC1,555,3.4% (inactive),25.3% (inactive),76.1%,-24.6% (inactive),119%,-0.506 (inactive),-5.8e-06 (inactive),0.00633 (inactive),9.82% (inactive),16.3% (inactive)
Cc1ccc(C(=O)N2CCN(C(=O)c3ccc(C)c(C)c3)C(C)C2)cc1C (centres undefined),409,-0.7% (inactive),-2.3% (inactive),94.3%,-179% (inactive),200%,-0.264 (inactive),-5.3e-05 (inactive),0.00164 (inactive),4.92% (inactive),22.7% (inactive)
COc1ccc(OC)c(CNC(=O)COc2cc(=O)n(C)c3ccccc23)c1,367,4.3% (inactive),-8.1% (inactive),105%,18% (inactive),100%,-0.349 (inactive),-7.1e-06 (inactive),0.00576 (inactive),6.07% (inactive),6.23% (inactive)
COCCOC(=O)C1=C(C)NC(=O)CC1c1cc2c(cc1Br)OCO2 (centres undefined),424,4.1% (inactive),16.1% (inactive),104%,-12.8% (inactive),95.1%,-0.395 (inactive),-2.8e-05 (inactive),0.0043 (inactive),17.3% (inactive),16.1% (inactive)
CCOC(=O)c1ccc(NS(=O)(=O)c2cccc3nsnc23)cc1,387,-6.2% (inactive),18.9% (inactive),83.1%,-63.9% (inactive),104%,-0.409 (inactive),4.3e-05 (inactive),0.00792 (inactive),-5.26% (inactive),0.648% (inactive)
COCc1[nH]nc2c1C(c1cc(OC)c(O)c(OC)c1)C(C#N)=C(N)O2 (centres undefined),397,-1.6% (inactive),-17% (inactive),115%,-26.1% (inactive),117%,-0.502 (inactive),-4.1e-05 (inactive),0.0049 (inactive),17.4% (inactive),21.1% (inactive)
CCSc1nnc(NC(=O)CCNS(=O)(=O)c2cc(Br)cnc2N)s1,243,-1.3% (inactive),3.8% (inactive),93.5%,32.4% (inactive),80.5%,-0.444 (inactive),1.8e-05 (inactive),0.0065 (inactive),2.91% (inactive),8.81% (inactive)
O=C(O)CCNc1nc(-c2ccccc2)nc2ccccc12,619,-7.6% (inactive),-14.3% (inactive),103%,-28.1% (inactive),127%,-0.579 (inactive),3e-05 (inactive),0.00675 (inactive),-3.96% (inactive),7.69% (inactive)
CCOC(=O)c1c(NC(=O)c2nn(CC)cc2Br)c(C#N)cn1-c1ccccc1,467,0.6% (inactive),-9.2% (inactive),51.8%,-36.5% (inactive),93.5%,-0.407 (inactive),-2.9e-05 (inactive),0.00368 (inactive),0.0192% (inactive),-9.02% (inactive)
CCOc1ccc(CNC(=O)C2CCCN(S(C)(=O)=O)C2)cc1OC (centres undefined),664,-7.1% (inactive),11.9% (inactive),84%,-95.3% (inactive),136%,-0.356 (inactive),-1.3e-05 (inactive),0.00564 (inactive),9.09% (inactive),12% (inactive)
CC(=O)c1c(C)oc2ccc(NS(=O)(=O)c3ccc(O)c(C(=O)O)c3)cc12,380,8.9% (inactive),-7.5% (inactive),108%,-5.6% (inactive),112%,-0.576 (inactive),-2.5e-05 (inactive),0.00663 (inactive),7.79% (inactive),19.3% (inactive)
Cc1ccccc1C1CC(c2ccccc2)Nc2ncnn21 (centres undefined),561,0% (inactive),-26.3% (inactive),92.1%,-47% (inactive),108%,-0.528 (inactive),-1.4e-06 (inactive),0.00646 (inactive),3.07% (inactive),15.7% (inactive)
O=S(=O)(Nc1cccnc1)c1cc(Cl)ccc1Cl,395,2.5% (inactive),6.1% (inactive),99.9%,26.2% (inactive),115%,-0.286 (inactive),2e-06 (inactive),0.00524 (inactive),23.6% (inactive),7.22% (inactive)
CC(=O)NC(CCS(C)(=O)=O)C(=O)Nc1cccc(C)c1C (centres undefined),576,4.3% (inactive),0.4% (inactive),110%,-6.3% (inactive),117%,-0.542 (inactive),-7e-05 (inactive),0.00627 (inactive),17.7% (inactive),38.7% (inactive)
Cc1ccc2[nH]c(=O)c(CN(Cc3ccc4c(c3)OCO4)Cc3nnnn3Cc3ccco3)cc2c1,638,2.2% (inactive),-15.3% (inactive),94.1%,-74.1% (inactive),122%,-0.622 (inactive),-7e-06 (inactive),0.00625 (inactive),9.33% (inactive),12.2% (inactive)
O=c1cc(CSc2ccccn2)c2ccccc2[nH]1,446,1.4% (inactive),9.1% (inactive),74.9%,-59.6% (inactive),128%,-0.578 (inactive),-3e-05 (inactive),0.00572 (inactive),10.1% (inactive),18.8% (inactive)
